Source: PubChem BioAssay (NCI)
Several values for one entry are separate records, joined by “and”; a condition that tells them apart may be missing. Equal entries are not always repeated. The panel holds about 83,000 compounds, 20% with a hit somewhere; the sample as a whole holds those more often.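 Negative percent growth values reflect cell death: -40 means 40% of the cells present at the start died, and -100 means all died.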 Activity calls are given as the source filed them. How the source made its calls: active means growth percent below 10; inactive means the rest. *1 amine or outer side, *2 acyl side, *3 side chain or, on linkers, in order; H or OH if unused. Where a SMILES comes first, the peptide text is derived from it. Bridges are numbered along the chain shown (N, C = ends). Roman numbers before positions name the chains, in order. [ ]: non-standard residue; d: D form. Actinocin(1to9) = Cc1c2oc3c(C)ccc(C(=O)[*:2])c3nc-2c(C(=O)[*:1])c(N)c1=O; NMeV = CN[CH](C(=O)O)C(C)C; Sar = CNCC(=O)O

Legend:
Assay in all cases: NCI-60 one-dose screen, 48 h (100 = growth as untreated, 0 = no growth, -100 = all killed)
T-47D breast = conditions: 10 µM unless noted
BT-549 breast = conditions: 10 µM unless noted
MDA-MB-435 melanoma = conditions: 10 µM unless noted
SW-620 colon = conditions: 10 µM unless noted
MCF7 breast = test system: MCF7 breast
HCT-116 colon = conditions: 10 µM unless noted
HCC-2998 colon = conditions: 10 µM unless noted
KM12 colon = conditions: 10 µM unless noted

Measured: growth

Cc1cc2cccnc2c2ncccc12
active: T-47D breast 2.22% | MCF7 breast; 10 µM unless noted 3.96%
inactive: BT-549 breast 36% | MDA-MB-435 melanoma 35.9% | SW-620 colon 31.6% | HCT-116 colon 14% | HCC-2998 colon 29.5%

C=C(C(N)=O)C(N)C(=O)O (centres undefined)
inactive: T-47D breast 106% | BT-549 breast 108% | MDA-MB-435 melanoma 123% | SW-620 colon 109% | MCF7 breast; 10 µM unless noted 102% | HCT-116 colon 92.4% | HCC-2998 colon 108%

COC(=O)C(=[N+]=[N-])C(=O)c1ccc([N+](=O)[O-])o1
inactive: T-47D breast 89.7% | BT-549 breast 101% | MDA-MB-435 melanoma 103% | SW-620 colon 44% | MCF7 breast; 10 µM unless noted 65.1% | HCT-116 colon 73.4% | HCC-2998 colon 107%

CC(C)=CCCC(C)C1=C(O)C(=O)C(C)=CC1=O (centres undefined)
inactive: BT-549 breast 24.7% | MDA-MB-435 melanoma 102% | MCF7 breast; 10 µM 66.9% | HCC-2998 colon 100%
active: T-47D breast -66.9% | SW-620 colon -49.5% | MCF7 breast; 100 µM -52.3% and -33.3% | HCT-116 colon -85.2%

CC(=O)c1ccc2c(c1)CCc1ccccc1-2
inactive: T-47D breast 97.8% | BT-549 breast 104% | MDA-MB-435 melanoma 100% | SW-620 colon 102% | MCF7 breast; 10 µM unless noted 90.2% | HCT-116 colon 96.6% | HCC-2998 colon 109%

Cc1ccc(Nc2ccc(O)c3c2C(=O)c2c(O)ccc(Nc4ccc(C)cc4)c2C3=O)cc1
inactive: T-47D breast 96.9% | BT-549 breast 113% | MDA-MB-435 melanoma 104% | SW-620 colon 103% | MCF7 breast; 10 µM unless noted 98% | HCT-116 colon 93.5% | HCC-2998 colon 113%

CC(C)=C1C=C2CC[C@@H]3[C@](C)(CCC[C@@]3(C)C(=O)O)[C@H]2CC1
inactive: T-47D breast 97.6% | BT-549 breast 126% | MDA-MB-435 melanoma 101% | SW-620 colon 102% | MCF7 breast; 10 µM unless noted 95.9% | HCT-116 colon 107%

Oc1ccc(Br)cc1Sc1cc(Br)ccc1O
inactive: T-47D breast 17.7% | BT-549 breast 43.8% | MDA-MB-435 melanoma 56.7% | SW-620 colon 64.1% | MCF7 breast; 10 µM unless noted 59.2% | HCT-116 colon 34.3% | HCC-2998 colon 91.7%

O=C1C=CC(=O)c2c(O)c(CO)c(CO)c(O)c21
inactive: T-47D breast 96.3% | BT-549 breast 97% | MDA-MB-435 melanoma 83.5% | SW-620 colon 109% | MCF7 breast; 10 µM unless noted 96.9% | HCT-116 colon 74.7% | HCC-2998 colon 108%

COc1cc(/C=C2\SC(=S)N(/C=C/c3nc4ccccc4[nH]c3=O)C2=O)cc(OC)c1OC
inactive: T-47D breast 52.6% | BT-549 breast 80.8% | MDA-MB-435 melanoma 81.9% | SW-620 colon 91.2% | MCF7 breast; 10 µM unless noted 82.1% | HCT-116 colon 78.8% | HCC-2998 colon 87.5%

COC(=O)c1nc(=S)[nH]c(C(=O)OC)c1C(=O)c1ccc(Cl)c(Cl)c1
inactive: T-47D breast 100% | BT-549 breast 129% | MDA-MB-435 melanoma 106% | SW-620 colon 106% | MCF7 breast; 10 µM unless noted 97.4% | HCT-116 colon 106% | HCC-2998 colon 113%

CCCCCCCCCCCCSC(=N)N
inactive: BT-549 breast 63.6%
active: T-47D breast -35.5% | MDA-MB-435 melanoma -73.2% | SW-620 colon -61.5% | MCF7 breast; 10 µM unless noted -30.8% | HCT-116 colon -64.2% | HCC-2998 colon -80.5%

CC(C)Nc1ccc(Nc2ccc(NC(C)C)cc2)cc1
inactive: T-47D breast 31.9% | BT-549 breast 53.2% | MDA-MB-435 melanoma 51.4% | SW-620 colon 47.9% | MCF7 breast; 10 µM unless noted 28.9% | HCT-116 colon 25.7% | HCC-2998 colon 61.2%

CCC(C)C1NC(=O)C(NC(=O)c2c3nc4c(C(=O)NC5C(=O)NC(C(C)CC)C(=O)N6CCCC6C(=O)N(C)CC(=O)N(C)C(C(C)C)C(=O)OC5C)ccc(C)c4oc-3c(C)c(=O)c2N)C(C)OC(=O)C(C(C)C)N(C)C(=O)CN(C)C(=O)C2CCCN2C1=O (centres undefined) (I: TIP[Sar][NMeV] / II: TIP[Sar][NMeV]; ester I:1-I:C, II:1-II:C; linker I:N-II:N via Actinocin(1to9); configuration not given here)
active: T-47D breast -8.27% | BT-549 breast -41.6% | MDA-MB-435 melanoma -91.1% | SW-620 colon -20.8% | MCF7 breast; 10 µM unless noted -26.2% | HCT-116 colon 0.361%

C/C=C/c1cc2c(c(=O)o1)C(=O)[C@@H](O)[C@H](C)O2
inactive: T-47D breast 20.4% | BT-549 breast 18.2% | MDA-MB-435 melanoma 65.6% | SW-620 colon 19.5% | MCF7 breast; 10 µM unless noted 26.1% | HCT-116 colon 14.1% | HCC-2998 colon 79.5% | KM12 colon 42.2%

Nc1cccc2cccc([N+](=O)[O-])c12
inactive: T-47D breast 113% | BT-549 breast 105% | MDA-MB-435 melanoma 108% | SW-620 colon 106% | MCF7 breast; 10 µM unless noted 86.6% | HCT-116 colon 104% | HCC-2998 colon 103%

CC1(C)N=c2cc3c(cc2N1c1ccc(Cl)cc1)=Nc1ccccc1N3c1ccc(Cl)cc1
inactive: T-47D breast 25.1% | BT-549 breast 44% | MDA-MB-435 melanoma 77.9% | SW-620 colon 53.5% | MCF7 breast; 10 µM unless noted 28.9% | HCC-2998 colon 36.9% | KM12 colon 77%
active: HCT-116 colon -41.3%

CCCCCCCCc1cc(Cl)c(O)c(Cl)c1
inactive: T-47D breast 101% | BT-549 breast 116% | MDA-MB-435 melanoma 102% | SW-620 colon 117% | MCF7 breast; 10 µM unless noted 118% | HCT-116 colon 103% | HCC-2998 colon 112%

Cc1nc([N+](=O)[O-])c(Sc2nncc(-c3ccccc3)n2)n1C
inactive: T-47D breast 15.3% | BT-549 breast 66.6% | MDA-MB-435 melanoma 76.3% | SW-620 colon 77.1% | MCF7 breast; 10 µM unless noted 43.8% | HCT-116 colon 53.2% | HCC-2998 colon 98.3%
